Shown are actives, neighbours in structure and some others; about 7.2% of the full set was active somewhere.
VLA-4 inh: inhibition in a human VLA-4 binding assay | AID 2557 | VLA-4 expressing cells, ligand binding flow cytometry | inhibition, % (about 7 µM as worked out from the volumes in the protocol) | hit rate 0.2% among 330,000; in the data active = inhibition above about 50%
Bfl-1 A1 inh: inhibitors of the anti-apoptotic protein A1, read as caspase activation; MEF A1-2A-BIM cells, Caspase-Glo 3/7 luminescence, 3 h; percent of clofoctol response, vehicle zero; caspase activation, % (no concentration beside the values); hit rate 0.066% among 330,000; AID 2462;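 active = over half of replicate activation scores above 10%, or exactly half above 10 with the replicate mean above 10; inconclusive = replicate mean below 10 yet half the replicates above 10; inactive = over half of replicates below 10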
ALR inh: inhibitors of human sulfhydryl oxidase ALR; hit rate 3.8% among 290,000; inhibition, % (test concentration not listed); P55789; purified ALR, DTT oxidation, H2O2 HRP-luminol luminescence;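 active = mean replicate inhibition above about 79%, with every replicate also reaching it, limit read from the data; inconclusive = only one of the two criteria met; inactive = mean below limit and not every replicate reaching it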
AHR act: human AHR activation; P35869; AHR-responsive luciferase reporter cells, luminescence; activation, % at 5 µM; hit rate 2.5% among 320,000; AID 2796; in the data active = activation above about 47%;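 note: 0% = vehicle wells and 100% = reference agonist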
Efflux pump mplx: inhibitors of Candida antifungal efflux pumps expressed in yeast. S. cerevisiae Candida pump triplex, Nile Red efflux. inhibition, % at 10 µM. hit rate 0.44% among 330,000. AID 485275;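 active = plate passing quality check with inhibition over a set limit, or well fluorescence over plate mean plus 4 SD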;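 note: Nile Red retained in pooled yeast measured as flow cytometry median fluorescence; 0% = buffer negative control and 100% = Enniatin B positive control; higher means more Nile Red kept so more efflux inhibition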
Mot1-301 SUMO: inhibitors of SUMOylation pathway: yeast Mot1-301 growth rescue. S. cerevisiae Mot1-301 growth rescue, ATP luminescence, 38.5C; percent above DMSO median, 100 means doubled. growth rescue, % at 18.8 µM. hit rate 1% among 320,000;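 active = every valid replicate shows activation above 250% relative to neutral control wells; inactive = the rest, any valid replicate at or below 250%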;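 note: OY570 slx delta 5 strain wells were the positive control but not used for scaling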
* = called active by the depositor; ? = inconclusive; . = no result shown.

SMILES | VLA-4 inh | Bfl-1 A1 inh | ALR inh | AHR act | Efflux pump mplx | Mot1-301 SUMO
O=C(OCc1nnc(-c2ccc(Cl)cc2)o1)C12CC3CC(CC(O)(C3)C1)C2 | -2 | -2 | -10 | 5 | 0 | 114
Cc1cccc(NNC(=S)Nc2c(C)cccc2C)c1 | 8 | 0 | 72 | 2 | 0 | -8
O=C(O)C1Cc2[nH]cnc2C(c2ccc(F)cc2)N1 (stereo not given) | 1 | 0 | -2 | 11 | 0 | -5
Cc1ccc(C(=O)NC(=S)NNC(=O)c2ccccc2)cc1 | 3 | 1 | 98* | 2 | 0 | -18
COc1ccc(-c2cc(C(=O)Nc3cccc(Cl)c3)no2)cc1 | 11 | -3 | -26 | 9 | 0 | 90
CCC(COC)Oc1cc(NCc2ccccc2)c2ncn(C(C)C)c2c1 (stereo not given) | -9 | 0 | 83* | 1 | 0 | -1
COc1ccc(-c2cc(C(F)(F)F)n3nc(N)nc3n2)cc1 | 0 | -1 | -5 | -8 | 0 | 18
Cc1ccc(C(=O)N/C(=C\c2cn(C)c3ccccc23)C(=O)OCCN(C)C)cc1 | -5 | 0 | 38 | 46 | 0 | 4
COc1cc(CNc2ccc(CNc3ncn[nH]3)cc2)ccc1OCC(=O)NC(C)(C)C | -2 | 0 | -3 | 56* | 0 | -20
NNC(=O)CSc1ncc(-c2ccccc2)[nH]1 | -13 | 0 | 36 | 12 | 0 | 1
O=C(COc1ccccc1Br)Nc1ccc2c(c1)OCCCO2 | 10 | -2 | . | -3 | 0 | 2
COc1ccc(CNC(=O)CS(=O)(=O)Cc2nc(-c3ccc(OC)cc3)oc2C)cc1 | 4 | 0 | -8 | 1 | 0 | -2
COc1cc(/C=C/C(=O)c2ccc(F)cc2)cc(OC)c1OC | -106 | 0 | 97* | 8 | 0 | 29
Cc1ccc(S(=O)(=O)NNC(=O)c2ccc(NC(=O)C3CC3)cc2)cc1 | -12 | 1 | 62 | . | 0 | 8
Cc1cc(NO)c(C(C)C)cc1N=O | 12 | 0 | 1 | 0 | 0 | .
O=C1C[C@@H](c2ccc(O)cc2)Oc2cc(O)cc(O)c21 | -1 | 1 | 100* | -4 | 0 | 1
COc1cc(/C=N/NC(=O)c2cc(-c3ccccc3)sc2N)cc(OC)c1OC | -1 | 0 | . | 49* | 0 | -7
CC1Cc2ccccc2N1C(=O)CSc1nn2c(=O)c(C(C)(C)C)nnc2s1 (stereo not given) | 2 | -1 | . | 4 | 0 | -7
CCn1c(=O)n(CC)c2cc(N3CCCC3)c(NC(=O)c3ccccc3)cc21 | 20 | 1 | 97* | 7 | 0 | 29
Cc1c(C(=O)N2CCCCC2)c(S(=O)(=O)N2CCN(c3ccc(Cl)cc3)CC2)c(C)n1C | 1 | -1 | 11 | 2 | 0 | 6
CSCCC(NC(=O)c1ccccc1Cl)C(=O)N1CCN(c2ccccn2)CC1 (stereo not given) | 8 | -1 | . | -2 | 4 | 3
CCCCC(=O)Nc1ccc2c(c1)nc1n2CCSC1 | 1 | -1 | 99* | -8 | 0 | 2
CCOC(=O)C1CCCN(C(=O)c2ccc3nc(-c4ccccc4)c(-c4ccccc4)nc3c2)C1 (stereo not given) | 7 | 2 | -10 | 0 | 0 | 17
CCOC(=O)Cc1nn2c(=O)cc(C)nc2s1 | -18 | 0 | 93* | 5 | 0 | -19
CCOC(=O)c1c(NC(=O)CN2C(=O)NC(C)(c3ccc(Cl)cc3)C2=O)sc(C(=O)NC)c1C (stereo not given) | -6 | 0 | -24 | 22 | -1 | 6
SMILES | VLA-4 inh | Bfl-1 A1 inh | ALR inh | AHR act | Efflux pump mplx | Mot1-301 SUMO
O=C(CSc1nnnn1-c1cccnc1)Nc1ccc(F)cc1F | 11 | -1 | -2 | 5 | 0 | -4
COc1ccc(C(=O)C[n+]2cc(Br)cc3ccccc32)cc1[N+](=O)[O-] | -75 | 1 | 8 | 71* | 0 | 1
Clc1c(CSc2nc3ccccc3o2)nc2ccccn12 | -8 | -5 | 98* | 16 | 0 | -9
CCCOc1ccc(N2C(=O)CC(N3CCC(c4nncn4CC)CC3)C2=O)cc1 (stereo not given) | -5 | 0 | 0 | -4 | 0 | 307*
CC(C)(O)C#Cc1ccc([C@@H]2C[C@H]3CN(c4ccccc4)C(=O)[C@]34CCCN24)s1 | -3 | 1 | 92* | 9 | 0 | 10
CCCCn1c(-c2ccco2)n[nH]c1=S | 19 | 1 | 98* | 0 | 0 | .
Cc1nc2sccn2c(=O)c1S(=O)(=O)N1CCN(c2ccc(F)cc2)CC1 | -8 | 0 | 95* | 1 | 0 | -10
Cc1cccc(C)c1NC(=O)COC(=O)c1cccnc1 | 14 | -1 | -23 | 0 | 0 | .
COc1ccc(-c2nc(CN3CCC(C(=O)NC4CCN(Cc5ccccc5)CC4)CC3)c(C)o2)cc1OC | -2 | 1 | 43 | -1 | 0 | -9
COc1cc(/C=C(\C#N)C(=O)NCC2CCCO2)ccc1O (stereo not given) | -6 | 0 | 99* | -1 | 0 | 4
CC(C)CN1C2CCCC1CC(NC(=O)c1ccc([N+](=O)[O-])cc1)C2 (stereo not given) | 10 | 0 | -28 | 1 | 0 | 23
Cc1c(C(=O)Nc2c(C)n(C)n(-c3ccccc3)c2=O)oc2ccc(Cl)cc12 | 8 | 0 | 4 | 51* | 0 | 10
O=C(CSc1ccc2nnc(-c3ccccc3)n2n1)NCc1ccc2c(c1)OCO2 | -18 | -1 | -10 | 56* | 0 | -8
Cc1ccc(NC(=O)CSc2nnc(-c3cccnc3)n2CCN2CCCCC2)cc1 | 15 | 0 | -6 | 0 | 0 | 6
Cc1c(N)cccc1N | -68 | 0 | 86* | 7 | 0 | 77
O=C(Cn1c(=O)oc2cc(S(=O)(=O)N3CCc4ccccc43)ccc21)NC1CCCC1 | 31 | 1 | 96* | 3 | 0 | -5
Cc1ccc(NCCNc2ccc(C)cc2)cc1 | -3 | -1 | 99* | -1 | 0 | 17
Cc1c(NC(=O)c2ccc3nsnc3c2)cccc1[N+](=O)[O-] | 9 | -1 | 1 | 52* | 0 | -22
CCn1c(SCC(=O)N2CCc3ccccc32)nnc1-c1ccco1 | -9 | 0 | 0 | 2 | 0 | 126
CCOC(=O)c1sc(N/N=C/c2cccc(C)c2)nc1C | -1 | 0 | -1 | 98* | 0 | 7
COc1ccc(NC(=O)CSc2ncnc3c2cnn3CCc2ccccc2)cc1 | 1 | 0 | 6 | 2 | 0 | 10
CCOCCCNC(=O)c1c(N)n(-c2ccc3c(c2)OCO3)c2nc3ccccc3nc12 | -4 | 0 | 10 | 10 | 0 | -13
Cc1ccc(-c2nc(C#N)c(NCC3CCCO3)o2)cc1 (stereo not given) | -7 | 1 | . | 63* | 0 | 2
COc1ccccc1NC(C)C(=O)N/N=C/c1ccccc1OCc1cccc(Br)c1 (stereo not given) | -3 | 0 | -2 | 52* | 0 | -10

High-throughput results (PubChem)
